From PubChem BioAssay AID1159580 (chemical genetic matrix, 2015)
Values joined by “and” are separate entries in the source; they are usually repeats but may differ in a detail not shown here. Identical values can stand only once. Screen size: about 5,500 compounds; about 2,000 (36%) were called active. Not shown: some 18% with an inconclusive outcome. No stated cut-off is given here; in the data, active means normalized growth mostly below about 0.91 (no sharp cut-off); inconclusive means no clear call, values can overlap the other calls; inactive means mostly above about 0.92. The list shows a part of the results.

Experiment: chemical genetic growth profiling, strain panel (AID 1159580);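 further: tested at 20 µM; growth read once vehicle control cultures reached saturation at 30 °C; 1 = growth at the plate median or of vehicle wells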
Conditions: S. cerevisiae deletion strains, growth OD
[1] = locus YBR229C, strain ROT2, stronger effect = lower value
[2] = locus YDL101C, strain DUN1, stronger effect = lower value
[3] = locus YDR150W, strain NUM1, stronger effect = lower value
[4] = locus YEL061C, strain CIN8, stronger effect = lower value
[5] = locus YGR078C, strain PAC10, stronger effect = lower value
[6] = locus YHR030C, strain SLT2, stronger effect = lower value
[7] = locus YJR043C, strain POL32, stronger effect = lower value
[8] = locus YKL190W, strain CNB1, stronger effect = lower value
[9] = locus YLR039C, strain RIC1, stronger effect = lower value
[10] = locus YLR262C, strain YPT6, stronger effect = lower value
[11] = locus YMR263W, strain SAP30, stronger effect = lower value
[12] = locus YNL153C, strain GIM3, stronger effect = lower value
[13] = locus YPL055C, strain LGE1, stronger effect = lower value

Measured: normalized growth

CC(C)N(Cc1ccc(N(C)C)cc1)S(=O)(=O)c1cc(Cl)c(Cl)cc1Cl
inactive: locus YAL013W, strain DEP1, stronger effect = lower value 1 | [1] 1.01 | [2] 1.03 | locus YDL134C, strain PPH21, stronger effect = lower value 1.01 | [3] 1.01 | [4] 0.986 | [5] 1.02 | [6] 1.07 | locus YHR087W, strain rtc3, stronger effect = lower value 1 | [7] 1.01 | locus YJR075W, strain HOC1, stronger effect = lower value 1.02 | [8] 1.01 | [9] 1.01 | locus YLR058C, strain SHM2 (second series), stronger effect = lower value 1 | locus YLR085C, strain ARP6, stronger effect = lower value 1.06 | [10] 0.999 | locus YML094W, strain GIM5, stronger effect = lower value 1.02 | locus YMR219W, strain ESC1, stronger effect = lower value 1 | [11] 1.02 | locus YNL128W, strain TEP1, stronger effect = lower value 1.02 | [12] 1.03 | locus YNL298W, strain CLA4 (second series), stronger effect = lower value 1.03 | locus YNL322C, strain KRE1, stronger effect = lower value 1.01 | locus YNR030W, strain Alg12, stronger effect = lower value 1.04 | locus YOL006C, strain TOP1, stronger effect = lower value 1.08 | [13] 1 | locus YPL241C, strain CIN2, stronger effect = lower value 1.04 | locus YPR135W, strain CTF4, stronger effect = lower value 1.1

CC(=O)c1c(O)c(C)c(O)c2c1OC1=CC(=O)C(C(C)=O)C(=O)C12C (stereo not drawn)
active: locus YAL021C, strain ccr4, stronger effect = lower value 0.816 | locus YAL026C, strain drs2, stronger effect = lower value 0.812 | locus YBR009C, strain hhf1, stronger effect = lower value 0.739 | locus YCL011C, strain gbp2, stronger effect = lower value 0.672 | locus YCL061C, strain MRC1, stronger effect = lower value 0.858 | locus YCR088W, strain abp1, stronger effect = lower value 0.872 | locus YDL185W, strain tfp1, stronger effect = lower value 0.506 | locus YDL192W, strain arf1, stronger effect = lower value 0.852 | locus YDR101C, strain arx1, stronger effect = lower value 0.89 | locus YDR159W, strain sac3, stronger effect = lower value 0.762 | locus YDR195W, strain ref2 0.799 | locus YDR335W, strain msn5, stronger effect = lower value 0.752 | locus YDR392W, strain spt3, stronger effect = lower value 0.526 | locus YDR502C, strain sam2, stronger effect = lower value 0.853 | locus YEL003W, strain gim4, stronger effect = lower value 0.787 | locus YEL061C, strain CIN8 (second series), stronger effect = lower value 0.895 | locus YER015W, strain faa2, stronger effect = lower value 0.912 | locus YGL078C, strain dbp3, stronger effect = lower value 0.567 | locus YGL086W, strain mad1, stronger effect = lower value 0.909 | locus YGL253W, strain hxk2, stronger effect = lower value 0.892 | locus YHR079C, strain IRE1, stronger effect = lower value 0.133 | locus YHR142W, strain chs7, stronger effect = lower value 0.82 | locus YIL125W, strain kgd1, stronger effect = lower value 0.365 | locus YJL092W, strain hpr5, stronger effect = lower value 0.908 | locus YJL129C, strain trk1, stronger effect = lower value 0.684 | locus YJL164C, strain tpk1, stronger effect = lower value 0.84 | locus YJR066W, strain TOR1, stronger effect = lower value 0.465 | locus YKL009W, strain mrt4, stronger effect = lower value 0.387 | locus YKL085W, strain MDH1 (second series), stronger effect = lower value 0.275 | locus YKL085W, strain MDH1, stronger effect = lower value 0.275 | locus YKR001C, strain vps1, stronger effect = lower value 0.813 | locus YLL026W, stronger effect = lower value 0.925 | locus YLR027C, strain aat2, stronger effect = lower value 0.796 | locus YLR113W, strain HOG1, stronger effect = lower value 0.186 | locus YLR221C, strain rsa3, stronger effect = lower value 0.781 | locus YLR258W, strain gsy2, stronger effect = lower value 0.889 | locus YLR262C, strain YPT6 (second series), stronger effect = lower value 0.723 | locus YLR370C, strain arc18, stronger effect = lower value 0.9 | locus YLR418C, strain cdc73, stronger effect = lower value 0.694 | locus YML120C, strain ndi1, stronger effect = lower value 0.439 | locus YMR058W, strain fet3, stronger effect = lower value 0.834 | locus YMR125W, strain sto1, stronger effect = lower value 0.875 | locus YMR129W, stronger effect = lower value 0.911 | locus YMR205C, strain PFK2, stronger effect = lower value 0.759 | locus YMR231W, strain pep5, stronger effect = lower value 0.169 | locus YNL071W, strain lat1, stronger effect = lower value 0.907 | locus YNL183C, strain NPR1, stronger effect = lower value 0.693 | locus YNL209W, strain ssb2, stronger effect = lower value 0.924 | locus YNL250W, strain rad50, stronger effect = lower value 0.328 | locus YNL271C, strain bni1, stronger effect = lower value 0.773 | locus YNL298W, strain CLA4, stronger effect = lower value 0.332 | locus YNL322C, strain KRE1 (second series), stronger effect = lower value 0.83 | locus YNR052C, strain pop2, stronger effect = lower value 0.876 | locus YOR001W, strain rrp6, stronger effect = lower value 0.672 | locus YOR083W, strain WHI5, stronger effect = lower value 0.859 | locus YOR106W, strain vam3, stronger effect = lower value 0.254 | locus YOR144C, strain elg1, stronger effect = lower value 0.898 | locus YOR184W, strain ser1, stronger effect = lower value 0.723 | locus YOR231W, strain MKK1, stronger effect = lower value 0.127 | locus YOR265W, strain rbl2, stronger effect = lower value 0.928 | locus YOR290C, strain snf2, stronger effect = lower value 0.644 | locus YPL078C, strain atp4, stronger effect = lower value 0.873 | locus YPL240C, strain hsp82, stronger effect = lower value 0.894 | locus YPL256C, strain CLN2, stronger effect = lower value 0.189 | locus YPR141C, strain kar3, stronger effect = lower value 0.888 | strain wtn01, stronger effect = lower value 0.841
1.01 (inactive) and 0.142 (active): [6]
1.03 (inactive) and 0.13 (active): locus YJL095W, strain BCK1, stronger effect = lower value
inactive: locus YAL030W, strain snc1, stronger effect = lower value 0.938 | locus YBL061C, strain skt5, stronger effect = lower value 0.966 | locus YBR021W, strain FUR4, stronger effect = lower value 1.01 | locus YBR023C, strain chs3, stronger effect = lower value 0.978 | locus YBR171W, strain sec66, stronger effect = lower value 0.933 | [1] 1.01 | locus YBR231C, strain swc5, stronger effect = lower value 0.963 | locus YBR279W, strain paf1, stronger effect = lower value 1.01 | locus YCL016C, strain dcc1, stronger effect = lower value 0.987 | locus YCL029C, strain bik1, stronger effect = lower value 0.976 | locus YCL069W, strain vba3, stronger effect = lower value 0.957 | locus YDL005C, strain med2, stronger effect = lower value 0.985 | locus YDL035C, strain GPR1, stronger effect = lower value 1.01 | locus YDL040C, strain nat1, stronger effect = lower value 0.991 | locus YDL074C, strain BRE1, stronger effect = lower value 0.987 | [2] 1.01 | locus YDR001C, strain nth1, stronger effect = lower value 0.96 | locus YDR069C, strain doa4, stronger effect = lower value 0.98 | locus YDR137W, strain rgp1, stronger effect = lower value 0.972 | [3] 1.01 | locus YDR162C, strain NBP2, stronger effect = lower value 1.03 | locus YDR297W, strain sur2, stronger effect = lower value 0.962 | locus YDR318W, strain mcm21, stronger effect = lower value 0.981 | locus YDR334W, strain swr1, stronger effect = lower value 0.953 | locus YDR388W, stronger effect = lower value 0.976 | locus YEL037C, strain rad23, stronger effect = lower value 0.948 | [4] 1.01 | locus YER016W, strain bim1, stronger effect = lower value 1 | locus YER110C, stronger effect = lower value 0.988 | locus YER111C, strain swi4, stronger effect = lower value 0.919 | locus YER155C, strain BEM2 (second series), stronger effect = lower value 0.868 | locus YER155C, strain BEM2, stronger effect = lower value 1.01 | locus YER167W, strain BCK2, stronger effect = lower value 1.01 | locus YFR010W, strain ubp6, stronger effect = lower value 0.901 | locus YGL167C, strain pmr1, stronger effect = lower value 1.01 | locus YGL173C, strain kem1, stronger effect = lower value 0.992 | locus YGL227W, strain vid30, stronger effect = lower value 0.946 | locus YGL240W, strain doc1, stronger effect = lower value 0.894 | locus YGL248W, strain PDE1, stronger effect = lower value 1.02 | [5] 1.02 | locus YGR135W, strain pre9, stronger effect = lower value 0.946 | locus YGR252W, strain gcn5, stronger effect = lower value 0.945 | locus YHR013C, strain ard1, stronger effect = lower value 1 | locus YHR027C, strain rpn1, stronger effect = lower value 0.983 | locus YHR079C, strain IRE1 (second series), stronger effect = lower value 0.986 | locus YHR094C, strain hxt1, stronger effect = lower value 0.984 | locus YHR129C, strain ARP1, stronger effect = lower value 1.02 | locus YHR200W, strain rpn10, stronger effect = lower value 0.932 | locus YIL066C, strain RNR3, stronger effect = lower value 1.02 | locus YIL073C, strain SPO22, stronger effect = lower value 1.03 | locus YIR030C, strain dcg1, stronger effect = lower value 0.975 | locus YJL095W, strain BCK1 (second series), stronger effect = lower value 0.964 | locus YJL115W, strain asf1, stronger effect = lower value 0.947 | locus YJL134W, strain LCB3, stronger effect = lower value 1.01 | locus YJL154C, strain vps35, stronger effect = lower value 0.979 | locus YJL166W, strain qcr8, stronger effect = lower value 0.913 | locus YJL168C, strain set2, stronger effect = lower value 0.972 | locus YJL187C, strain SWE1 (second series), stronger effect = lower value 1.01 | locus YJL187C, strain SWE1, stronger effect = lower value 0.972 | [7] 1.01 | locus YKL068W, stronger effect = lower value 1.01 | locus YKL160W, strain elf1, stronger effect = lower value 0.977 | [8] 1.01 | locus YKR026C, strain gcn3, stronger effect = lower value 0.938 | locus YKR091W, strain srl3, stronger effect = lower value 0.942 | locus YLL001W, strain dnm1, stronger effect = lower value 0.933 | locus YLL041C, strain sdh2, stronger effect = lower value 0.936 | [9] 1.01 | locus YLR058C, strain SHM2, stronger effect = lower value 1.01 | locus YLR102C, strain apc9, stronger effect = lower value 0.99 | [10] 1.03 | locus YLR268W, strain sec22, stronger effect = lower value 0.932 | locus YLR320W, strain mms22, stronger effect = lower value 0.907 | locus YLR330W, strain CHS5, stronger effect = lower value 1.01 | locus YLR342W, strain FKS1 (second series), stronger effect = lower value 0.946 | locus YLR342W, strain FKS1, stronger effect = lower value 0.93 | locus YLR357W, strain rsc2, stronger effect = lower value 0.886 | locus YLR371W, strain rom2, stronger effect = lower value 0.998 | locus YLR384C, strain iki3, stronger effect = lower value 0.957 | locus YML016C, strain PPZ1, stronger effect = lower value 1.01 | locus YML032C, strain rad52, stronger effect = lower value 0.953 | locus YML124C, strain tub3, stronger effect = lower value 0.96 | locus YMR078C, strain ctf18, stronger effect = lower value 0.976 | locus YMR223W, strain ubp8, stronger effect = lower value 0.958 | [11] 1.01 | locus YMR307W, strain GAS1, stronger effect = lower value 0.956 | locus YNL067W, strain RPL9B, stronger effect = lower value 1.02 | [12] 1.01 | locus YNL233W, strain BNI4, stronger effect = lower value 1.03 | locus YNL248C, strain rpa49, stronger effect = lower value 0.925 | locus YNL307C, strain MCK1, stronger effect = lower value 0.971 | locus YNR049C, strain mso1, stronger effect = lower value 0.962 | locus YOL012C, strain htz1 1.07 | locus YOL147C, strain pex11, stronger effect = lower value 0.968 | locus YOR061W, strain CKA2, stronger effect = lower value 1.02 | locus YOR069W, strain VPS5, stronger effect = lower value 1.01 | locus YOR070C, strain gyp1, stronger effect = lower value 0.966 | locus YOR080W, strain dia2, stronger effect = lower value 0.975 | locus YOR136W, strain idh2, stronger effect = lower value 0.976 | locus YOR270C, strain vph1, stronger effect = lower value 1.08 | locus YOR316C, strain cot1, stronger effect = lower value 0.989 | locus YPL051W, strain arl3, stronger effect = lower value 0.938 | [13] 0.999 | locus YPL106C, strain sse1, stronger effect = lower value 0.86 | locus YPR119W, strain clb2, stronger effect = lower value 0.964 | locus YPR163C, strain tif3, stronger effect = lower value 0.968 | locus YPR167C, strain met16, stronger effect = lower value 0.944
